# Screens as filed in PubChem.
# FadD28 FP inh – M. tuberculosis FadD28 bisubstrate binding inhibition; FadD28 bisubstrate probe binding, fluorescence polarization; inhibition, % at 12.5 µM; 0.22% of 360,000 active; AID 588549; in the data active = inhibition above about 8.5%, passing the limit was not always enough
# BJeLR viability – kills HRASV12-expressing BJeLR cells | BJeLR (HRASV12) viability, CellTiter-Glo ATP luminescence, 48 h | inhibition, % (test concentration not listed) | 0.17% of 300,000 active; in the data active = inhibition above about 50%
# UGM FP inh – inhibitors of M. tuberculosis UDP-galactopyranose mutase | P9WIQ1 | 0.06% of 320,000 active | purified UGM, fluorescence polarization probe displacement | inhibition, % at 10 µM; in the data active = inhibition above about 10%, passing the limit was not always enough
# Rv3671c inh – inhibits the M. tuberculosis serine protease Rv3671c; P9WHR9; inhibition, % at 5.96 µM; 0.048% of 320,000 active; in the data active = inhibition above about 38%;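 also: extracellular domain of Rv3671c used as enzyme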
# Target sequence (P9WHR9 whole entry, looked up, the tested form may be a part): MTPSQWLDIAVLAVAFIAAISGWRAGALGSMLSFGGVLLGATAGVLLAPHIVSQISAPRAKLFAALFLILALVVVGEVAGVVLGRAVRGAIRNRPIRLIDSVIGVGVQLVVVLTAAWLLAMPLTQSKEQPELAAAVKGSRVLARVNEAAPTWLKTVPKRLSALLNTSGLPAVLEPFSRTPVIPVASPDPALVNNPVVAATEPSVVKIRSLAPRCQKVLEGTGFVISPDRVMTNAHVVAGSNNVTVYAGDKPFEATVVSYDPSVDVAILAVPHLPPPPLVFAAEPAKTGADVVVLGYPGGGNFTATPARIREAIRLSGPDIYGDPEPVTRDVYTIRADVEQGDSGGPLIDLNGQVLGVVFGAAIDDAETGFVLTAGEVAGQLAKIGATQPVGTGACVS
# PrP 5UTR inh – inhibition of PrP 5' UTR reporter expression. 0.35% of 340,000 active. cell-based PrP 5' UTR mRNA reporter, plate reader. inhibition, % (test concentration not listed); in the data active = inhibition above about 52%
# RecA splice inh – inhibitors of M. tuberculosis RecA intein splicing | P9WHJ3 | cell-free RecA intein splicing, fluorescence | inhibition, % (concentration not given with the values) | 0.75% of 290,000 active; in the data active = inhibition above about 30%
# A number is an active result; – = inactive; · = no result given. The list is not random: actives were taken first. Their share in the collection is about 1.3%.
SMILES,FadD28 FP inh,BJeLR viability,UGM FP inh,Rv3671c inh,PrP 5UTR inh,RecA splice inh
O=S(=O)(Nc1cc(Sc2cccc3cccnc23)c(O)c2ccccc12)c1ccc(F)cc1,·,–,–,–,·,–
O=C(Sc1cccc2cccnc12)c1ccccc1Br,–,97,–,–,–,–
COC(=O)c1cc(=O)nc(NN=Cc2ccc(OC)cc2)s1,–,·,·,·,·,·
COC(=O)c1ccc2nc(C3CCCCC3)c(Cc3cccc(Cl)c3)n2c1,–,·,·,·,·,·
O=C(Cc1ccc(Cl)cc1)c1c[nH]c(C(=O)NCc2cccnc2)c1,–,77.6,–,–,–,–
Cc1c(C(=O)NCc2ccc3c(c2)OCCO3)sc(=O)n1Cc1ccc(S(=O)(=O)N(C)C)cc1,–,·,·,·,·,·
Cc1nn(-c2ccccc2)c(C)c1C1C(C#N)=C(N)Oc2n[nH]c(C)c21 (configuration not stated),–,–,–,–,–,63
COc1ccc(N=C2S/C(=C\c3ccc(Cl)c([N+](=O)[O-])c3)C(=O)N2CCN(C)C)cc1,–,58.6,–,–,·,–
Cc1cccc(N/C=C/C(=C(C#N)C#N)N(C)C)c1,11,–,–,–,–,–
COc1ccc(/C=C/C(=O)c2ccc([N+](=O)[O-])o2)cc1OC,·,69.8,–,–,·,–
c1ccc(Cn2ncc3c(N4CCN(c5ccccc5)CC4)ncnc32)cc1,–,·,·,·,·,·
COc1ccc(CN2C(=O)C(Cc3ccccc3)Nc3ncnc(N4CCOCC4)c32)cc1 (configuration not stated),–,–,–,–,–,–
COCCNc1nc2cc(-c3ccc(F)cc3)sc2c(=O)n1C,–,·,·,·,·,·
CCCn1nc([N+](=O)[O-])c(C(C#N)c2nc3ccccc3o2)c(Cl)c1=O (configuration not stated),15,–,–,–,–,–
CC1=C(C(=O)N(C(C)C)C(C)C)CC(CC(=O)NCCN2CCOCC2)C(=O)N1Cc1ccc(C(C)(C)C)cc1 (configuration not stated),–,·,·,·,·,·
O=C1C=CN(C2OC(CO)C(O)C2O)C(=O)C1 (configuration not stated),–,·,·,·,·,·
Nc1nc(Nc2cccc3ccccc23)nc(C2CCCC2=O)n1 (configuration not stated),·,–,–,–,·,–
CCCCN1CC(=O)N2[C@H]3c4cc(Cl)ccc4OC[C@@H]3[C@H](c3ccccc3)[C@]2(C)C1=O,–,·,–,–,–,·
CCOc1ccc(/C=C2\CCCc3c2nc2ccccc2c3C(=O)O)cc1OC,–,–,70,–,–,–
CCOC(=O)N(NC(=O)C(O)(c1ccccc1)c1ccccc1)c1ccccc1,–,–,–,–,–,–
COc1ccccc1-c1c(C)oc2cc(OC(=O)c3ccco3)ccc2c1=O,–,–,–,–,–,31
CCCCn1c(=O)[nH]c2nc3cc(N)ccc3nc2c1=O,–,·,33.2,–,–,·
CCN1C(=O)c2ccc(-c3nc4ccccc4c(=O)o3)cc2C1=O,–,–,–,–,–,–
CCn1c2ccccc2nc2cc3c(cc21)c(Cl)c(=O)c1ccccc13,–,·,·,·,·,·
O=C(COc1ccc(Cl)cc1)Nc1ccc(C(=O)NCc2cccnc2)cc1,–,87.3,–,–,–,–
SMILES,FadD28 FP inh,BJeLR viability,UGM FP inh,Rv3671c inh,PrP 5UTR inh,RecA splice inh
COC(=O)c1ccc(C)cc1,–,·,·,–,–,·
COc1cc(C(c2c(C)[nH]n(-c3ccccc3)c2=O)c2c(C)[nH]n(-c3ccccc3)c2=O)cc(OC)c1OC,–,–,–,–,–,98
Cc1cc(Br)cc2c1NC(=O)C2(c1c(C)n(C)n(-c2ccccc2)c1=O)c1c(C)n(C)n(-c2ccccc2)c1=O,–,–,–,–,–,–
O=C(O)c1cc(Br)ccc1NN=C1CCCCC1,12.3,–,·,–,–,–
CC1CCCC(C)N1C(=C(Cl)Cl)C(=C1SCCS1)[N+](=O)[O-] (configuration not stated),16,–,–,–,–,·
Cc1noc(C)c1-c1ccc(C(=O)Nc2ccccc2)c2occc12,–,·,·,·,·,·
O=C1N=NC2=C1c1c3ccccc3c(O)n1CC2,–,–,–,–,–,56.2
CCCCCCCOC(=O)c1ccc(OC(=O)c2cccnc2)cc1,–,–,–,–,–,63.8
Cn1nnnc1Sc1ncnc2scc(-c3ccc(F)cc3)c12,–,–,–,–,–,32
O=C(O)CCNc1ccc(NCCC(=O)O)c2c1C(=O)c1ccccc1C2=O,10,–,–,–,–,–
